# Source: PubChem BioAssay AID720706 (Broad Institute, 2013)
# About 5,500 (1.6%) of roughly 350,000 compounds were called active. This is one part of a sample in which actives are shown more often than they occur.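 The calls were made as follows: active = significant combined selectivity score with lowered wild-type GFP, culture density cut under 30%, mutant RFP and density less affected; inactive = any of these conditions unmet.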
# Assay: GFP drop in mixed WT/humanized-ribosome E. coli culture – GFP/RFP fluorescence, OD600, single point, bacterial rRNA inhibitor project, primary screen (AID 720706)
# Settings: E. coli WT GFP vs humanized-ribosome RFP mutants, 24 h; GFP signal change (wild-type ribosome): stronger effect = lower value, DMSO median 0, no signal -100; OD600 change: measured here: OD600 growth, DMSO median 0, no signal -100; RFP signal change: measured here: RFP humanized mutant strains, DMSO median 0, no signal -100, concentration not given here
Structure (SMILES),GFP signal change (wild-type ribosome),OD600 change [%],RFP signal change [%]
COc1ccc(S(=O)(=O)Nc2ccc3c(c2)CC(=O)N([C@H](C)CO)C[C@H](C)[C@@H](CN(C)C(=O)NC(C)C)O3)cc1,1.06% (inactive),6.54,-0.682
CC(C)(C)[S@@](=O)N1Cc2cc(C(=O)O)nc(-c3cccc(-c4cccc(F)c4)c3)c2[C@H]1CCO,4.83% (inactive),5.04,0.24
Cn1cc(CCC(=O)NCc2ccc3c(c2)OCO3)c2ccccc21,-21.5% (active),-10.6,2.95
C[C@H]1CN([C@@H](C)CO)C(=O)Cc2cc(NC(=O)NC3CCCCC3)ccc2O[C@@H]1CN(C)Cc1ccc(Oc2ccccc2)cc1,1.65% (inactive),0.966,-0.931
COc1cccc(Nc2nc(N)c([N+](=O)[O-])c(NCc3ccco3)n2)c1,-45.5% (active),-19.5,-12.3
COc1cc(F)c(C2=CC(=O)CC(C)(C)C2)cc1F,-21.1% (active),-16.7,2.19
CO[C@H]1CN(C)C(=O)c2cc(NC(=O)c3cnccn3)ccc2OC[C@H](C)N(C(=O)C2CC2)C[C@H]1C,1% (inactive),-0.758,-0.83
CCC(=O)N1[C@@H](CO)[C@@H](c2ccccc2)C12CN(C(=O)Cc1ccccc1)C2,2.16% (inactive),3.77,-0.755
COc1ccc2c3c(n(C)c2c1)[C@H](CO)N(C(C)=O)CC31CN(Cc2ccc(Cl)cc2)C1,-5.13% (inactive),-14.3,1.56
O=C(Nc1ccc(Cl)c(Cl)c1)c1ccccc1NC(=O)C1CC=CCC1C(=O)O (stereo not drawn),-35.4% (inactive),-49.6,-4.13
CC(CN1CCOCC1)OC(=O)c1ccc(C(C)(C)C)cc1 (stereo not drawn),-5.42% (inactive),-0.13,2.33
COCCCNC(=O)/C=C/c1ccc(OCc2c(F)cccc2Cl)cc1,-4.38% (inactive),-2.58,-3.12
COc1cccc(CNC(=O)C2CCCN(c3ncnc4c3nc3n4CCCCC3)C2)c1 (stereo not drawn),-0.749% (inactive),3.87,-0.866
O=C(NNc1cc(Cl)cc(Cl)c1)c1c(F)cccc1Cl,-4.44% (inactive),-4.42,-0.438
CCC(=O)N[C@H]1CC[C@@H](CC(=O)NCC2CC2)O[C@@H]1CO,3.28% (inactive),7.08,3.11
O=S(=O)(NCCOc1cccc2cccnc12)c1ccc(F)cc1,-21.1% (active),-16,1.43
C[C@@H]1CN([C@@H](C)CO)C(=O)c2cc(N(C)C)ccc2O[C@@H](C)CCCCO[C@@H]1CN(C)C(=O)CCC(F)(F)F,-1.52% (inactive),-0.235,1.42
C[C@H]1CCCCO[C@H](CN(C)C(=O)Nc2ccccc2)[C@@H](C)CN([C@@H](C)CO)C(=O)c2cc(NC(=O)c3ccncc3)ccc2O1,-0.767% (inactive),-2.38,-0.401
CC(CC(=O)N1CCN(S(=O)(=O)c2ccccc2)CC1)n1cncn1 (stereo not drawn),5.03% (inactive),0.845,-1.68
Cc1ccccc1-n1nnnc1SCCCC(=O)c1ccc(F)cc1,-23.1% (active),-14.2,-2.44
Cc1cccc(NS(=O)(=O)c2ccc(-c3cnc(C4CC4)o3)cc2)c1,-8.12% (inactive),-53.1,16.8
CS(=O)(=O)N(CC(=O)N1CCN(Cc2ccccc2)CC1)c1ccc2c(c1)OCCO2,3.15% (inactive),8.73,-8.62

Structure (SMILES),GFP signal change (wild-type ribosome),OD600 change [%],RFP signal change [%]
Cc1ccccc1S(=O)(=O)N1CC(=O)N2[C@H](CO)[C@H](c3ccc(C#CCN(C)C)cc3)[C@H]2C1,4.6% (inactive),9.79,0.298
COc1ccc2c3c(n(C)c2c1)[C@H](CO)N(CC1CCCCC1)CC31CCN(Cc2nccs2)CC1,5.15% (inactive),-34.3,21.2
O=C([C@H]1[C@H](CO)[C@H]2Cn3c(ccc(-c4ccccc4)c3=O)[C@@H]1N2Cc1cccnc1)N1CCOCC1,5.29% (inactive),5.22,0.504
CO[C@H]1CN(C)C(=O)c2cc(NC(=O)C3CCCC3)ccc2OC[C@@H](C)N(C(=O)CC2CC2)C[C@@H]1C,-2.32% (inactive),-1.4,-2.08
C[C@H](O)C#Cc1cnc2c(c1)C(=O)N([C@@H](C)CO)C[C@@H](C)[C@@H](CN(C)C(=O)Cc1ccccn1)O2,7.53% (inactive),12.6,-0.505
CCCCCn1nnnc1C1c2ccccc2C(=O)N1Cc1ccco1 (stereo not drawn),-4.73% (inactive),-2.58,-0.015
COc1ccc(CN2[C@H](CO)[C@@H]3c4ccccc4N(C(=O)C4CC4)C[C@@H]32)cc1,-9.79% (inactive),-9.13,-1.21
C[C@H](O)C#Cc1ccc2c(c1)O[C@H](CN(C)Cc1cccnc1)[C@@H](C)CN([C@H](C)CO)S2(=O)=O,-1.81% (inactive),5.84,-2.32
C[C@@H]1CN([C@H](C)CO)C(=O)Cc2cc(N(C)C)ccc2O[C@H]1CN(C)C(=O)NC1CCCCC1,-0.659% (inactive),5.18,-1.29
CCN(CC)CCN(C(=O)c1ccc2c(c1)CCCC2)c1nc2c(OC)cccc2s1,-52.2% (inactive),-75.4,-16.6
CCCNC(=O)N1C[C@H](C)[C@@H](OC)CN(C)C(=O)c2ccc(NS(=O)(=O)CC(F)(F)F)cc2OC[C@@H]1C,-0.684% (inactive),1.48,-1.07
CCNc1ccc(C(=O)OCC(=O)N2c3ccccc3NC(=O)C2(C)C)cc1[N+](=O)[O-],-25.9% (active),-16.2,-4.1
CNC[C@H]1Oc2ncccc2C(=O)N(C)C[C@@H]1C,2.83% (inactive),2.62,-0.315
COc1ccc(-c2nc(CCNC(=O)c3ccc(Br)o3)cs2)cc1,-22.8% (inactive),-75.5,-22.8
Cc1ccccc1OS(=O)(=O)c1cccc([N+](=O)[O-])c1,-22.9% (active),-15.1,-4.54
C[C@@H]1CN([C@H](C)CO)C(=O)c2cc(-c3ccc(F)cc3)cnc2O[C@@H]1CN(C)Cc1ccc(C(=O)O)cc1,-4.64% (inactive),1.8,-8.48
O=C(CSc1nn(-c2ccc(F)cc2)c(=S)s1)NC1CCS(=O)(=O)C1 (stereo not drawn),9.16% (inactive),9.88,20.6
N#Cc1ccc(CSc2ncccn2)cc1,-4.06% (inactive),-1.11,-0.806
O=C(Nc1ccccc1Cl)Nc1cccc2cccnc12,-27.2% (active),-17.3,-8.08
COc1cc(/C=C/C(=O)OCC(=O)c2ccccc2)cc(OC)c1OC,-32.8% (inactive),-28.1,-5.92
COc1ccc(NS(=O)(=O)c2ccc(N3CCN(CCO)CC3)c([N+](=O)[O-])c2)cc1,-3.32% (inactive),8.86,0.35
O=C(Cc1ccc(Cl)cc1)c1ccccc1,3.35% (inactive),2.91,-5.05

Structure (SMILES),GFP signal change (wild-type ribosome),OD600 change [%],RFP signal change [%]
CCOC(=O)N1CCN(C(=O)c2cc3c(-c4ccc(Cl)cc4)nn(C)c3s2)CC1,-22.9% (active),-10.6,-5.96
CO[C@@H](CN(C)C(=O)c1cnccn1)[C@H](C)CN([C@H](C)CO)S(=O)(=O)c1ccc(C)cc1,1.87% (inactive),2.69,-1.48
Cc1ccc(-c2c[n+](CC(=O)Nc3ccccc3)c3n2CCC3)cc1,-22.1% (active),-5.22,8.16
COc1cccc(S(=O)(=O)N2CC3(CCN(C)CC3)c3c(n(C)c4cc(OC)ccc34)[C@H]2CO)c1,-0.483% (inactive),-1.36,0.12
Cc1ccc(-c2ccc([C@H]3[C@H](CO)N4C(=O)CN(S(=O)(=O)c5cccc(F)c5)C[C@@H]34)cc2)cc1,-2.35% (inactive),-0.94,0.984
C[C@H](CO)N1C[C@H](C)[C@H](CN(C)CC2CCCCC2)Oc2ccc(NC(=O)CCCCCC(=O)Nc3ccccc3N)cc2C1=O,3.67% (inactive),1.29,2.33
CCCSC1=C(C#N)C(c2ccccc2C)C(C(=O)OC)C(=O)N1 (stereo not drawn),-10.9% (inactive),-3.33,-1.26
CCc1nc2ccccc2c(C(=O)OC2CCCCC2=O)c1C (stereo not drawn),-34.4% (active),-20.5,3.94
O=C(Nc1nnc(SCc2c(Cl)cccc2Cl)s1)c1cccc([N+](=O)[O-])c1,1.43% (inactive),-3.04,-1.26
C[C@@H]1CN([C@H](C)CO)C(=O)c2cc(NC(=O)C3CCCCC3)ccc2O[C@@H](C)CCCCO[C@H]1CN(C)S(C)(=O)=O,-1.08% (inactive),0.309,-2.76
CCCNC(=O)N(C)C[C@H]1Oc2ncc(-c3cccc(C#N)c3)cc2C(=O)N([C@@H](C)CO)C[C@@H]1C,6.13% (inactive),2.48,4.15
Cc1ccc(S(=O)(=O)N(C)C[C@H]2Oc3c(NS(=O)(=O)c4cn(C)cn4)cccc3C(=O)N([C@@H](C)CO)C[C@H]2C)cc1,4.44% (inactive),5.92,-0.801
O=C(NCC[C@H]1CC[C@H](NC(=O)C2CC2)[C@@H](CO)O1)c1cc(Cl)cc(Cl)c1,-1.63% (inactive),-6.47,-0.371
Nc1ccccc1Sc1cc(Cl)nnc1Cl,2.47% (inactive),3.13,-2.25
Cc1nc(-c2ccc([N+](=O)[O-])cc2)c(-c2ccccc2)o1,-32% (active),-14.4,13.4
COc1ccc2c3c(n(C)c2c1)[C@@H](CO)N(S(C)(=O)=O)CC31CCN(C(=O)C2CCC2)CC1,-4.54% (inactive),-7.74,-2.66
N#CCSc1nn(-c2ccc(F)cc2)c(=S)s1,-34% (active),-20.7,-5.63
CC(=O)Nc1ccc(C=Cc2ccc([N+](=O)[O-])cc2)cc1,2.45% (inactive),3.79,-1.71
O=C(N[C@@H]1C=C[C@H](CC(=O)N2CCOCC2)O[C@H]1CO)c1ccccn1,4.32% (inactive),4.06,0.272
COc1ccccc1OCCNc1cc(N2CCOCC2)ccc1[N+](=O)[O-],-27.3% (active),-18.1,-0.933
O=S(=O)(Cc1ccccc1)N1CCCCN2[C@@H](CO)[C@H](c3ccc(-c4ccccc4)cc3)[C@@H]2C1,-9.68% (inactive),-41.9,18.6
O=C(NC1CCCC1)[C@H]1[C@H](CO)[C@H]2Cn3c(cccc3=O)[C@H]2N1C(=O)NC1CCCC1,6.01% (inactive),13.7,-2.22
